In PubChem BioAssay AID1159580 (chemical genetic matrix, 2015):
Hit rate of the full screen: of about 5,500 compounds, about 2,000 (36%) were called active. Not shown: some 18% with an inconclusive outcome. No stated cut-off is given here; in the data, active means normalized growth mostly below about 0.91 (no sharp cut-off); inconclusive means no clear call, values can overlap the other calls; inactive means mostly above about 0.92. This is one part of the list.

Assay: chemical genetic growth profiling, strain panel (AID 1159580);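 further: tested at 20 µM; growth read once vehicle control cultures reached saturation at 30 °C; 1 = growth at the plate median or of vehicle wells; lower values mean less growth of the strain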
Settings: growth OD

Measured: normalized growth

Cc1cc(=O)oc2c(O)c(O)ccc12
inactive: S. cerevisiae deletion strains, locus YJR043C, strain POL32, active compounds read low 1 | S. cerevisiae deletion strains, locus YJR066W, strain TOR1, active compounds read low 0.94 | S. cerevisiae deletion strains, locus YJR075W, strain HOC1, active compounds read low 1.02 | S. cerevisiae deletion strains, locus YKL009W, strain mrt4, active compounds read low 0.979 | S. cerevisiae deletion strains, locus YKL068W, active compounds read low 1 | S. cerevisiae deletion strains, locus YKL085W, strain MDH1 (second series), active compounds read low 0.99 | S. cerevisiae deletion strains, locus YKL085W, strain MDH1, active compounds read low 0.99 | S. cerevisiae deletion strains, locus YKL160W, strain elf1, active compounds read low 0.992 | S. cerevisiae deletion strains, locus YKR001C, strain vps1, active compounds read low 0.99 | S. cerevisiae deletion strains, locus YKR026C, strain gcn3, active compounds read low 0.963 | S. cerevisiae deletion strains, locus YKR091W, strain srl3, active compounds read low 0.974 | S. cerevisiae deletion strains, locus YLL001W, strain dnm1, active compounds read low 0.956 | S. cerevisiae deletion strains, locus YLL026W, active compounds read low 0.975 | S. cerevisiae deletion strains, locus YLL041C, strain sdh2, active compounds read low 0.993 | S. cerevisiae deletion strains, locus YLR027C, strain aat2, active compounds read low 0.968 | S. cerevisiae deletion strains, locus YLR039C, strain RIC1, active compounds read low 0.953 | S. cerevisiae deletion strains, locus YLR058C, strain SHM2, active compounds read low 1.02 | S. cerevisiae deletion strains, locus YLR102C, strain apc9, active compounds read low 1.01 | S. cerevisiae deletion strains, locus YLR113W, strain HOG1, active compounds read low 0.981 | S. cerevisiae deletion strains, locus YLR221C, strain rsa3, active compounds read low 0.995 | S. cerevisiae deletion strains, locus YLR258W, strain gsy2, active compounds read low 0.986 | S. cerevisiae deletion strains, locus YLR262C, strain YPT6 (second series), active compounds read low 0.93 | S. cerevisiae deletion strains, locus YLR262C, strain YPT6, active compounds read low 0.923 | S. cerevisiae deletion strains, locus YLR268W, strain sec22, active compounds read low 0.992 | S. cerevisiae deletion strains, locus YLR320W, strain mms22, active compounds read low 0.993 | S. cerevisiae deletion strains, locus YLR330W, strain CHS5, active compounds read low 1.02 | S. cerevisiae deletion strains, locus YLR342W, strain FKS1 (second series), active compounds read low 0.996 | S. cerevisiae deletion strains, locus YLR342W, strain FKS1, active compounds read low 0.971 | S. cerevisiae deletion strains, locus YLR357W, strain rsc2, active compounds read low 0.952 | S. cerevisiae deletion strains, locus YLR370C, strain arc18, active compounds read low 0.958 | S. cerevisiae deletion strains, locus YLR371W, strain rom2, active compounds read low 1 | S. cerevisiae deletion strains, locus YLR384C, strain iki3, active compounds read low 0.954 | S. cerevisiae deletion strains, locus YLR418C, strain cdc73, active compounds read low 1.03 | S. cerevisiae deletion strains, locus YML016C, strain PPZ1, active compounds read low 1.01 | S. cerevisiae deletion strains, locus YML032C, strain rad52, active compounds read low 0.997 | S. cerevisiae deletion strains, locus YML120C, strain ndi1, active compounds read low 0.974 | S. cerevisiae deletion strains, locus YML124C, strain tub3, active compounds read low 1 | S. cerevisiae deletion strains, locus YMR058W, strain fet3, active compounds read low 0.964 | S. cerevisiae deletion strains, locus YMR078C, strain ctf18, active compounds read low 0.976 | S. cerevisiae deletion strains, locus YMR125W, strain sto1, active compounds read low 0.944 | S. cerevisiae deletion strains, locus YMR129W, active compounds read low 0.976 | S. cerevisiae deletion strains, locus YMR205C, strain PFK2, active compounds read low 0.96 | S. cerevisiae deletion strains, locus YMR223W, strain ubp8, active compounds read low 1.02 | S. cerevisiae deletion strains, locus YMR231W, strain pep5, active compounds read low 0.967 | S. cerevisiae deletion strains, locus YMR263W, strain SAP30, active compounds read low 1 | S. cerevisiae deletion strains, locus YMR307W, strain GAS1, active compounds read low 0.965 | S. cerevisiae deletion strains, locus YNL067W, strain RPL9B, active compounds read low 1.01 | S. cerevisiae deletion strains, locus YNL071W, strain lat1, active compounds read low 0.983 | S. cerevisiae deletion strains, locus YNL153C, strain GIM3, active compounds read low 1 | S. cerevisiae deletion strains, locus YNL183C, strain NPR1, active compounds read low 0.931 | S. cerevisiae deletion strains, locus YNL209W, strain ssb2, active compounds read low 0.977 | S. cerevisiae deletion strains, locus YNL233W, strain BNI4, active compounds read low 1.01 | S. cerevisiae deletion strains, locus YNL248C, strain rpa49, active compounds read low 1.01 | S. cerevisiae deletion strains, locus YNL250W, strain rad50, active compounds read low 0.991 | S. cerevisiae deletion strains, locus YNL271C, strain bni1, active compounds read low 1.01 | S. cerevisiae deletion strains, locus YNL298W, strain CLA4, active compounds read low 0.991 | S. cerevisiae deletion strains, locus YNL307C, strain MCK1, active compounds read low 1.03 | S. cerevisiae deletion strains, locus YNL322C, strain KRE1 (second series), active compounds read low 0.968 | S. cerevisiae deletion strains, locus YNR049C, strain mso1, active compounds read low 0.959 | S. cerevisiae deletion strains, locus YNR052C, strain pop2, active compounds read low 0.984 | S. cerevisiae deletion strains, locus YOL006C, strain TOP1, active compounds read low 1.14 | S. cerevisiae deletion strains, locus YOL012C, strain htz1 0.856 | S. cerevisiae deletion strains, locus YOL147C, strain pex11, active compounds read low 1.01 | S. cerevisiae deletion strains, locus YOR001W, strain rrp6, active compounds read low 0.988 | S. cerevisiae deletion strains, locus YOR061W, strain CKA2, active compounds read low 0.999 | S. cerevisiae deletion strains, locus YOR069W, strain VPS5, active compounds read low 1.01 | S. cerevisiae deletion strains, locus YOR070C, strain gyp1, active compounds read low 0.975 | S. cerevisiae deletion strains, locus YOR080W, strain dia2, active compounds read low 0.984 | S. cerevisiae deletion strains, locus YOR083W, strain WHI5, active compounds read low 1 | S. cerevisiae deletion strains, locus YOR106W, strain vam3, active compounds read low 0.926 | S. cerevisiae deletion strains, locus YOR136W, strain idh2, active compounds read low 1.01 | S. cerevisiae deletion strains, locus YOR144C, strain elg1, active compounds read low 0.993 | S. cerevisiae deletion strains, locus YOR184W, strain ser1, active compounds read low 1.01 | S. cerevisiae deletion strains, locus YOR231W, strain MKK1, active compounds read low 0.983 | S. cerevisiae deletion strains, locus YOR265W, strain rbl2, active compounds read low 0.991 | S. cerevisiae deletion strains, locus YOR270C, strain vph1, active compounds read low 0.864 | S. cerevisiae deletion strains, locus YOR290C, strain snf2, active compounds read low 0.962 | S. cerevisiae deletion strains, locus YOR316C, strain cot1, active compounds read low 1 | S. cerevisiae deletion strains, locus YPL051W, strain arl3, active compounds read low 0.995 | S. cerevisiae deletion strains, locus YPL078C, strain atp4, active compounds read low 0.981 | S. cerevisiae deletion strains, locus YPL106C, strain sse1, active compounds read low 0.906 | S. cerevisiae deletion strains, locus YPL240C, strain hsp82, active compounds read low 0.999 | S. cerevisiae deletion strains, locus YPL256C, strain CLN2, active compounds read low 0.971 | S. cerevisiae deletion strains, locus YPR119W, strain clb2, active compounds read low 0.985 | S. cerevisiae deletion strains, locus YPR141C, strain kar3, active compounds read low 1 | S. cerevisiae deletion strains, locus YPR163C, strain tif3, active compounds read low 0.99 | S. cerevisiae deletion strains, locus YPR167C, strain met16, active compounds read low 1.02 | S. cerevisiae deletion strains, strain wtn01, active compounds read low 0.997 | S. cerevisiae strains, strain wild type, active compounds read low 1
